Results: PubChem BioAssay (NCATS)
Records with an inconclusive call do not appear. Entries that show only a call come without a potency. Activity calls are given as the source filed them. Calls follow the shape of the dose curve; as a rule, active = well fitted curve in the direction sought with a large enough effect; inconclusive = small, poorly fitted or top-dose-only effect, or another doubt; inactive = no such curve, though single readings can be large; an effect the other way counts as inactive or inconclusive.

Legend:
[1] = target: Glutathione peroxidase 1 (Homo sapiens) (UniProt P07203); experiment: Primary qHTS Assay for Inhibitors of Recombinant Selenoprotein Glutathione Peroxidase 1 (GPX1) (AID 1845191); also: nearly all actives have a fitted effect of over 65% in size
In short: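 10 nM GPX1 + cpd, 30 min RT; start w/ 1 mM GSH, 0.5 mM cumene hydroperoxide, 0.5 mM NADPH, 100 nM GR, 0.01% BSA; buffer 50 mM Tris-HCl pH 7.5, 2 mM EDTA, 150 mM NaCl; Fl 340/450, 0 & 15 min.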

[2] = target: Phospholipid hydroperoxide glutathione peroxidase GPX4 (Homo sapiens) (UniProt P36969); experiment: Primary qHTS Assay for Inhibitors of Recombinant Selenoprotein Glutathione Peroxidase 4 (GPX4) (AID 1845192); also: nearly all actives have a fitted effect of over 65% in size
In short: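 NADPH consumption, followed by fluorescence at 340/450 nm between 0 and 15 min, reports GPX4 activity via coupled glutathione reductase (100 nM). Enzyme 200 nM was pre-exposed to compound 30 min; 0.5 mM cumene hydroperoxide and 1 mM GSH served as substrates.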

[3] = target: Luciferin 4-monooxygenase (Photinus pyralis) (UniProt P08659); experiment: Primary firefly luciferase (FLuc) qHTS assay for identification of artifact compounds. (AID 1845220); also: nearly all actives have a fitted effect of over 60% in size
In short: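 FLuc 10 nM; luciferin 10 uM; ATP 10 uM; Tris-acetate pH 7.6, Mg-acetate 10 mM; 15 min RT preincubation; 5 min reaction; luminescence.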

[4] = Primary fluorescence-based thiol-reactive (MSTI) qHTS assay for identification of artifact compounds. (AID 1845221); also: nearly all actives have a fitted effect of over 65% in size; also: potency is read from the fitted curve at half-maximal effect
In short: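 Curve-fitted percent inhibition (4-parameter Hill) derived from fluorescence, Ex 525/Em 598 nm, scaled with Acetyl-MSTI and MSTI; 1 h incubation at room temperature.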

Sequence of Glutathione peroxidase 1 (Homo sapiens) (P07203 whole entry, looked up): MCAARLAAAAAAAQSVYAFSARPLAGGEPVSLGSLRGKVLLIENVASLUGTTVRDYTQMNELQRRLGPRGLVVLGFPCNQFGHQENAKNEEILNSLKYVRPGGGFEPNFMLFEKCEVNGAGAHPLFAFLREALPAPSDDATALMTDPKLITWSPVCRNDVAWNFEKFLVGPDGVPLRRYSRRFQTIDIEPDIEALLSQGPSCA
Sequence of Phospholipid hydroperoxide glutathione peroxidase GPX4 (Homo sapiens) (P36969 whole entry, looked up): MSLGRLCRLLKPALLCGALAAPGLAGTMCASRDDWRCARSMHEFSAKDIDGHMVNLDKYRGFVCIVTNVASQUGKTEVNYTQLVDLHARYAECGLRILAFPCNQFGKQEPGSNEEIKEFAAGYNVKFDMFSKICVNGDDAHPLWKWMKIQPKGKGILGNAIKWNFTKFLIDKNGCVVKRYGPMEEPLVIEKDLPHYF

With `CCc1cc(CC[C@]2(C3CCCC3)CC(O)=C(Cc3nc4nc(C)cc(C)n4n3)C(=O)O2)cc(CC)n1` the Potency [1] was “inactive”, the Potency [2] was “inactive” and the Potency [3] was “inactive”. For the same molecule, the Potency [4] was “inactive”.

In the case of `O=C(/C=C/N1C[C@@H]2C[C@@H]1CN2c1ccccn1)c1ccccc1O`, the Potency [1] is reported as “inactive”, the Potency [2] is reported as “inactive” and the Potency [3] is reported as “inactive”. The Potency [4] was “inactive”.

For `CC(O)C(O)/C=C/C=C/C(=O)O[C@@H]1C=C(C(=O)O)[C@](O)(CO)[C@@]2(C)CCCC(C)(C)[C@H]12` (stereo not given in full), the Potency [1] was “inactive”, the Potency [2] was “inactive” and the Potency [3] was “inactive”. For the same molecule, the Potency [4] was “inactive”.

For `CNc1nc(Nc2cn(C(C)(C)C#N)nc2C)ncc1C(F)(F)F`, the Potency [1] was “inactive”, the Potency [2] was “inactive” and the Potency [3] was “inactive”. The Potency [4] was “inactive”.

With `Cc1ccccc1-n1nc(-c2c(-c3ccc(F)cc3)nn3c2NC[C@@H](CO)C3)ccc1=O` the Potency [1] was “inactive”, the Potency [2] was “inactive” and the Potency [3] was “inactive”. The Potency [4] was “inactive”.

In the case of `CCC1(O)CC2c3cc(OC)c(OC)cc3CCN2CC1CC(C)C` (stereo not given), the Potency [1] is reported as “inactive”, the Potency [2] is reported as “inactive” and the Potency [3] is reported as “inactive”. The Potency [4] was “inactive”.

With `COc1cc(OC)cc(-c2ccc3c(-c4ccc(F)cc4)[nH]nc3n2)c1` the Potency [1] was “inactive”, the Potency [2] was “inactive” and the Potency [3] was “inactive”. For the same molecule, the Potency [4] was “inactive”.

With `COC(=O)[C@H](O)[C@H]1C(C)(C)[C@H](OC(C)=O)[C@@]2(O)C(=O)[C@]1(C)C1CC[C@]3(C)C(CC(=O)O[C@H]3c3ccoc3)[C@]13O[C@@H]32` (stereo not given in full) the Potency [1] was “inactive”, the Potency [2] was “inactive” and the Potency [3] was “inactive”. The Potency [4] was “inactive”.

In the case of `CC(C)CC(c1c(O)c(C=O)c(O)c(C=O)c1O)C1CCC(C)(O)C2CC(C(C)(C)O)CCC12C` (stereo not given), the Potency [1] is reported as “inactive”, the Potency [2] is reported as “inactive” and the Potency [3] is reported as “inactive”. For the same molecule, the Potency [4] was 4120 nM (active).

For `CCC(C)/C=C(C)/C=C/C1=CC2=C(Cl)C(=O)C(C)(OC(C)=O)C(=O)C2=CN1C(CCC(=O)O)C(=O)O` (stereo not given), the Potency [1] was “inactive”, the Potency [2] was “inactive” and the Potency [3] was “inactive”. For the same molecule, the Potency [4] was 367 nM (active).
